Source: PubChem BioAssay (National Center for Advancing Translational Sciences (NCATS))
JMJD2A Tudor inh = blocks the human JMJD2A Tudor domain. O75164. 390,000 compounds, 4.4% hits. AID 504339. Potency, µM (titrated, usually from 114 µM), for inactives: top-dose activity change, negative = inhibition, most hits filed as inhibitors. AlphaScreen JMJD2A-Tudor / H3K4me3 peptide binding; also: % is scaled to controls: 0 for no effect and ±100 for the full control effect; nearly all actives have a fitted effect of over 50% in size
BAZ2B inh = BAZ2B (human) inhibition | Q9UIF8 | AlphaScreen BAZ2B-H3K14Ac peptide displacement | Potency, µM (highest dose often 114 µM), for the others: top-dose activity change, negative = inhibition, most hits filed as inhibitors | 360,000 compounds, 4.4% hits | AID 504333; also: % is scaled to controls: 0 for no effect and ±100 for the full control effect; nearly all actives have a fitted effect of over 60% in size
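Compounds, titrated to a top concentration of 110 uM, were incubated 30 min at room temperature with preformed BAZ2B/acetyl-K14 H3 peptide complex (50 nM each). Proximity signal was measured by AlphaScreen after 20 min with beads.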
Sfp PPTase inh = Sfp phosphopantetheinyl transferase inhibition; Biochemical Sfp PPTase activity, qHTS; Q9F4F7; Potency, µM, without a hit: largest response in the series, negative = inhibition, most hits filed as inhibitors; 310,000 compounds, 3.5% hits; AID 1490;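 also: the enzyme is Sfp with the accession as filed and its product quenches rhodamine fluorescence; 0% = enzyme reaction without inhibitor and -100% = no enzyme wells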
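Reaction rates are the 30-min fluorescence difference (ex 525, em 598 nm) in wells containing 15 nM Sfp, 5 uM rhodamine-CoA and 12.5 uM BHQ-2-YbbR at pH 7.6 with 10 mM MgCl2.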
L3MBTL1 inh = L3MBTL1 (human) inhibition; Q9Y468; AlphaScreen L3MBTL1–H3K9me1 peptide binding; Potency, µM (highest dose often 57.1 µM), inactives show at the top dose activity, negative = inhibition, most hits filed as inhibitors; 230,000 compounds, 0.66% hits; AID 485360; also: % is scaled to controls: 0 for no effect and ±100 for the full control effect; nearly all actives have a fitted effect of over 60% in size
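Read-out is AlphaScreen signal from streptavidin donor and nickel chelate acceptor beads (10 ug/mL final each) bridging L3MBTL1 (50 nM) and biotinylated K9-monomethylated H3(1-15) peptide (75 nM), after 30 min compound exposure at room temperature.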
G9a block = G9a (human) methyltransferase inhibition; Potency, µM (titrated, usually from 102 µM), for the others: at the highest dose activity, negative = inhibition, actives largely listed as inhibitors; G9a H3K9 monomethylation, AlphaScreen, 2 h; Q96KQ7; 350,000 compounds, 8.8% hits; also: % is scaled to controls: 0 for no effect and ±100 for the full control effect; nearly all actives have a fitted effect of over 75% in size
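Step 1: enzyme (final 20 nM) with compound, 15 min RT. Step 2: substrate peptide 500 nM and SAM 20 uM, 2 h RT. Step 3: anti-H3K9me1 antibody and AlphaScreen beads, 10 min, then plate read.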
HP1b chromo inh = HP1-beta chromodomain-methylated histone interaction inhibition; P83916; AlphaScreen HP1-beta / biotin-H3K9me3 peptide binding; Potency, µM (highest dose often 114 µM), for the others: top-dose activity change, negative = inhibition, hits mostly inhibitors; 390,000 compounds, 0.56% hits; also: nearly all actives have a fitted effect of over 70% in size
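HP1-beta protein (50 nM final) preincubated 30 min at room temperature with biotinylated H3(1-18)K9me3 peptide (50 nM) in PBS pH 7.4, 0.01% Tween-20, then compound added for 30 min. AlphaScreen streptavidin donor/nickel chelate acceptor beads (10 ug/mL final), 30 min dark, luminescence read.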
The depositor's hits bear a star; ? = inconclusive; . = no result given; ! = not confirmed by another sample; [ ] = dose if it differs, or a comment. Only some compounds are listed: those with a hit (about 12% of all), similar ones and a draw of the others. Calls follow the shape of the dose curve; as a rule, active = well fitted curve in the direction sought with a large enough effect; inconclusive = small, poorly fitted or top-dose-only effect, or another doubt; inactive = no such curve, though single readings can be large; an effect the other way counts as inactive or inconclusive. Potency is read from the fitted curve at half-maximal effect.

SMILES	JMJD2A Tudor inh	BAZ2B inh	Sfp PPTase inh	L3MBTL1 inh	G9a block	HP1b chromo inh
O=C(/C=C/c1ccc2c(c1)OCO2)NC1CCCC1	-10%	9%	21%	-1%[2.29 µM]	-1%[0.501 µM]	26%
Cc1ccc(C)c(NC(=O)CSc2nc(=O)n(CCN(C)C)c3c2CCC3)c1	-11%	18%	.	.	8%[59 µM]	59%
O=C1N=c2ccccc2=C1c1c(O)n(-c2cccc(F)c2)[nH]c1=O	?	?	11µM*	0%	4µM*	?
O=C(Nc1sc2c(c1C(=O)Nc1ccccc1)CCC2)c1ccc(Br)cc1	0%	-2%	.	.	42%[59 µM]	106%
O=C(O)c1cc(-c2ccco2)[nH]n1	79µM*	4%	22µM*	-23%	?	25%
COc1ccc(C2/C=C\CN(Cc3ccccc3)C(C)C(=O)N2Cc2ccc(F)cc2)cc1 (centres undefined)	-9%	.	-3%	.	.	9%
COc1cc(/C=N/NC(=O)C(=O)N2CCCCCC2)ccc1O	-7%	-2%	9%	.	.	28%
O=C(c1ccccc1)N1CCCOC1c1ccccc1 (centres undefined)	-8%	.	12%	37%	25µM*	25%
COCCNCC(=O)Nc1nc(C)cs1	?	32µM*	45µM*	2%	8.9µM*	15%
Cc1ccc(-c2cc(C(=O)NCCCn3ccnc3)c3cc(Br)ccc3n2)o1	79µM*	-2%	-5%	-21%	?	-17%
COc1ccc(/C(C)=N/NC(=O)CNC(=O)Cc2ccccc2)c(OC)c1	-9%	2%	2%	13%	.	43%
O=C(O)c1ccc(-n2c(-c3cc(-c4ccco4)[nH]n3)n[nH]c2=S)cc1	20µM*	45µM*	45µM*	?	4%[0.501 µM]	12%
CCOC(=O)C1CCN(Cc2ccc(OCc3ccccc3)c(OC)c2)CC1	-6%	-32%	13%	1%	50µM*	-2%
COc1ccc(N2CCN(C(=O)c3ccccc3N(C)S(=O)(=O)c3ccc(C)cc3)CC2)cc1	?	40µM*	0%	.	?	-30%
NS(=O)(=O)c1ccc(CCNC(=O)c2ccc(C(=O)c3ccccc3)cc2)cc1	-10%	0%	10%	.	-9%[59 µM]	-17%
COC(=O)NC(c1cccc(F)c1)C(C(C)=O)C(=O)OC (centres undefined)	.	.	13%	.	.	.
Cc1ccc(-n2c([C@@H]3C[C@H]3c3ccccc3)n[nH]c2=S)cc1	-22%	-33%	?	-3%	0.5µM*	27%
CN(C)c1ccc(C(CNS(=O)(=O)c2ccc3ccccc3c2)N2CCOCC2)cc1 (centres undefined)	?	50µM*	.	-6%	14%[0.501 µM]	?
CCCn1c(-c2ccc(S(=O)(=O)N3CCOCC3)cc2)csc1=Nc1ccc(OCC)cc1	?	?	.	.	13µM*	?
Cc1cccc(OCC(O)CN2CCN(c3ccccn3)CC2)c1C (centres undefined)	79µM*	-21%[57.1 µM]	-2%	.	45µM*	2%
CN1CCC(N(C)CC(O)c2ccccc2)CC1 (centres undefined)	3.5µM*	50µM*	-3%	-5%	8.9µM*	-8%
CC(=O)OCCCCCCCCCCC[N+]1(C)CCCCC1	-2%	-21%	4%	4%	45µM*	19%
CCOc1ccc(NC(=S)NC(=O)/C=C/c2ccc(C)cc2)c([N+](=O)[O-])c1	-18%	?	-22%	-14%	-39%	7%
CCOC(=O)c1c(NC(=O)COC(=O)CCNS(=O)(=O)c2ccccc2)sc(C(=O)NC)c1C	-11%	.	.	.	.	21%
O=C(Cc1ccc(Br)cc1)N/N=C/c1ccc(-c2cccc(C(=O)O)c2)o1	-28%	-28%	-1%	?	?	-21%
Cc1nc2nc(C)n(-c3ccccc3)c2s1	-28%	-2%	4%	3%	13µM*	14%
NC(N)=NS(=O)(=O)c1ccc(NC(=S)NC(=O)c2ccc3c(c2)OCO3)cc1	-3%	-27%	?	.	45µM*	14%
CSC1=NCCN1C(=O)c1c(F)cccc1Cl	-4%	-1%	8%	.	50µM*	51%
